FMDV inh: foot and mouth disease virus antiviral activity | FMDV antiviral cell-based qHTS | Potency, µM (series often up to 57.9 µM), usual class: inhibitors | 1.2% of 410,000 active; calls by dose curve; tested in HEK293T cells; further: read-out not given here; nearly all actives have a fitted effect of over 45% in size
SARS PLpro yeast: inhibitors of SARS-CoV papain-like protease in yeast | S. cerevisiae expressing SARS-CoV PLpro, growth rescue | Potency, µM (series often up to 32.9 µM), hits mostly activators | 0.19% of 330,000 active | AID 485353; calls by dose curve; further: nearly all actives have a fitted effect of over 55% in size
HCMV inh: inhibitors of human cytomegalovirus; 4.5% of 410,000 active; activity change, negative = inhibition, % at 57.5 µM; HFF cells, HCMV-luciferase reporter, 72 h; stronger effect = lower value; in the data active means activity change below about -60%; inconclusive means no clear call, values can overlap the other calls; inactive means above about -39%
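HFF cells seeded 16 h at 37C, treated with compounds, infected with luciferase-reporter HCMV at MOI 1 PFU/cell; luciferase read at 72 h post infection, normalized to buffer-only and Salinomycin controls.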
LASV entry inh: inhibitors of Lassa virus binding or cell entry; Lassa virus pseudotype entry inhibition, cell reporter; Potency, µM (titrated, usually from 37.9 µM), most hits filed as inhibitors; 1.2% of 300,000 active; AID 540256; calls by dose curve; tested in HEK293 cells; further: nearly all actives have a fitted effect of over 50% in size
HCV inhibitor: inhibitors of hepatitis C virus infection | Huh7.5.1 HCVcc-Cre infection, luciferase reporter, 44 h | Potency, µM (highest dose often 41.8 µM), usual class: inhibitors | 3.4% of 340,000 active; active means well fitted inhibition curve with a large enough effect; inconclusive means small, poorly fitted or top-dose-only effect, or another doubt; inactive means no such curve, though single readings can be large or run the other way
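Cells seeded at 1,000/well and cultured 4 h, then compounds added followed by HCVcc-Cre virus (~0.5 moi). After 44 h further culture, luciferase substrate was added, plates held 15 min at room temperature, and luminescence read for 15 sec.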
Marburg entry inh: Marburg virus entry inhibition; 1.8% of 300,000 active; AID 540276; Marburg virus pseudotyped entry inhibition, cell reporter; Potency, µM (series often up to 37.8 µM), most hits filed as inhibitors; calls by dose curve; tested in HEK293 cells
Each line names hits and unclear results; the compound was inactive in the other large screens. Most compounds without a hit are left out; they make up all but 8% or so of the library.

COc1cc(OC)c(NC(=O)c2cc(CN3CCOCC3)on2)cc1Cl	none (no result: SARS PLpro yeast, HCV inhibitor, Marburg entry inh)
C=CC[C@@H]1C=C[C@@H](ON=C2[C@H]3CCn4c(=O)n(-c5ccccc5)c(=O)n4[C@@H]3[C@H](O)[C@@H]3O[C@H]23)[C@@H](CO)O1	none (no result: FMDV inh, SARS PLpro yeast, HCMV inh, LASV entry inh, HCV inhibitor)
CCOC(=O)c1cnc2ccccc2c1Nc1ccc(C(=O)O)cc1	Marburg entry inh inconclusive
CCN(CC)S(=O)(=O)c1ccc(C)c(NC(=O)CNCc2ccccc2OC)c1	FMDV inh inconclusive, LASV entry inh inconclusive, HCV inhibitor inconclusive, Marburg entry inh 4.47µM
Cc1ccc(CC(=O)OC(C)C(=O)NC2CCCCC2C)cc1C (stereo unspecified)	HCMV inh inconclusive (no result: SARS PLpro yeast, LASV entry inh, Marburg entry inh)
CC1=Nc2cc(C(=O)NCCc3ccccc3)ccc2Sc2c(C)ccc(C)c21	HCMV inh -103, Marburg entry inh inconclusive (no result: SARS PLpro yeast, HCV inhibitor)
C[C@H](CO)N1C[C@H](C)[C@H](CN(C)C(=O)Nc2ccc(-c3cccs3)cc2)OCc2cnnn2CCCC1=O	HCMV inh -61 (no result: SARS PLpro yeast, LASV entry inh, HCV inhibitor, Marburg entry inh)
CCCc1cc(=O)[nH]c(SCC(=O)N2c3ccccc3NC(=O)C2(C)C)n1	none (no result: LASV entry inh, Marburg entry inh)
Cc1c(C)c2ccc(OCc3ccc(C(=O)O)o3)c(C)c2oc1=O	FMDV inh 18µM, HCMV inh -101, LASV entry inh 4.1µM, Marburg entry inh inconclusive
COc1ccc(OC)c(Nc2ncnc3sccc23)c1	HCV inhibitor inconclusive (no result: LASV entry inh, Marburg entry inh)
COc1cc(Br)cc(/C=C/c2ccc3cccc(O)c3n2)c1OC	none (no result: LASV entry inh, Marburg entry inh)
N#Cc1c(N)nc2c(c1-c1cccnc1)CCCCC2	SARS PLpro yeast inconclusive, HCMV inh -62, LASV entry inh inconclusive
COc1cc(NC(=O)COc2cc(O)c3c(c2)OC(C)(C)CC3=O)cc(OC)c1	HCV inhibitor 2.82µM (no result: LASV entry inh, Marburg entry inh)
Cc1ccc(CNC(=O)[C@H](Cc2ccccc2)NC(=O)C2CCNCC2)cc1	Marburg entry inh inconclusive
Cc1ccc(C)c(NC(=O)CCCn2c(C)c3cnn(-c4ccccc4)c(=O)c3c2C)c1	FMDV inh inconclusive (no result: SARS PLpro yeast, HCV inhibitor)
CCN(CC)CC(=O)Nc1ccc2c(c1)N(C(=O)CN(CC)CC)c1ccccc1CC2	LASV entry inh inconclusive, HCV inhibitor inconclusive, Marburg entry inh 8.2µM (no result: FMDV inh)
COc1ccc(CN2CCOc3ccc(CN4CCC(Oc5cccnc5)CC4)cc3C2)cc1	none (no result: SARS PLpro yeast, HCMV inh, LASV entry inh, HCV inhibitor, Marburg entry inh)
COc1ccccc1Cc1c(-c2ccco2)nc2cc(C)c(Br)c(C)n12	FMDV inh inconclusive (no result: SARS PLpro yeast, LASV entry inh, HCV inhibitor, Marburg entry inh)
CCN(CC)c1ccc(CNc2ccc3c(c2)ncn3C(C)(C)C)cc1	HCMV inh -68, Marburg entry inh inconclusive
COc1ccc(-n2nc(C(=O)NCC(=O)NC3CCCC(C)C3C)c3ccccc3c2=O)c(OC)c1 (stereo unspecified)	HCMV inh -61, LASV entry inh inconclusive
Cc1cc2nc(-c3cc4ccccc4[nH]3)c(=O)n(/C=C(/c3ccccc3)n3c(=O)[nH]c4ccccc43)c2cc1C	none (no result: FMDV inh, SARS PLpro yeast, LASV entry inh, HCV inhibitor, Marburg entry inh)
C/C(N)=C(/C#N)C(=O)CSc1cc(Cl)ccc1Cl	none
Cc1cc(C(=O)COc2cccnc2[N+](=O)[O-])c(C)n1-c1ccccc1F	HCMV inh -97 (no result: LASV entry inh, Marburg entry inh)
COc1cc(/C=C/C(=O)Nc2ccc(OC)c(S(=O)(=O)N3CCOCC3)c2)ccc1OC(F)F	FMDV inh inconclusive, HCMV inh -85.9, LASV entry inh 12.6µM, HCV inhibitor 0.251µM, Marburg entry inh inconclusive
C[n+]1cccc2cccc([O-])c21	none (no result: LASV entry inh, Marburg entry inh)
COC(=O)[C@@H]1[C@@H](CO)[C@@H]2Cn3c(ccc(Br)c3=O)[C@@H]2N1CC1CCCC1	none (no result: FMDV inh, SARS PLpro yeast, LASV entry inh, HCV inhibitor, Marburg entry inh)
COc1cc(/C=N/NC(=S)NC2CC3C=CC2C3)cc(OC)c1OC (stereo unspecified)	FMDV inh inconclusive, HCMV inh -61.0, LASV entry inh inconclusive, HCV inhibitor inconclusive, Marburg entry inh inconclusive
COc1cccc2cc(C(C)N(CCCN3CCOCC3)C(=S)Nc3cccc(C)c3)oc12 (stereo unspecified)	LASV entry inh inconclusive, Marburg entry inh 10µM
O=C(NCc1cccnc1)c1cccc(NS(=O)(=O)c2ccc(Br)cc2)c1	HCV inhibitor 13µM, Marburg entry inh inconclusive
S=C(NC1CCCCC1)N1CCn2cccc2C1c1cccnc1 (stereo unspecified)	LASV entry inh inconclusive, Marburg entry inh 8.9µM
CCOC(=O)Cn1nnnc1C(C(C)C)N(Cc1cc2c(C)cc(C)cc2[nH]c1=O)C1CCCC1 (stereo unspecified)	FMDV inh inconclusive, LASV entry inh inconclusive, Marburg entry inh 8.9µM
C=CCn1c(C)cc(C(=O)CN2NS(=O)(=O)c3ccccc3C2=O)c1C	HCMV inh -74, HCV inhibitor inconclusive (no result: LASV entry inh, Marburg entry inh)
O=[N+]([O-])c1ccc(N=Nc2ccc(O)c3ccccc23)cc1	HCV inhibitor 10µM, Marburg entry inh inconclusive (no result: SARS PLpro yeast, HCMV inh)
Cc1ccc(-n2cccc2C(=O)NS(=O)(=O)c2ccc(C)cc2)cc1	none (no result: LASV entry inh, Marburg entry inh)
CN1C2CCC1/C(=C\c1ccc(F)cc1)C(=O)/C2=C/c1ccc(F)cc1	HCMV inh -103.4, HCV inhibitor inconclusive, Marburg entry inh inconclusive
Cc1ccc(C)c(N2CCN(c3ncccc3[N+](=O)[O-])CC2)c1	LASV entry inh inconclusive, HCV inhibitor 11µM, Marburg entry inh 2.5µM
CCc1ccc(OCC(=O)N(Cc2ccc(C)cc2)Cc2ccco2)cc1	none (no result: SARS PLpro yeast, HCV inhibitor)
CCCCCN1C(C(=O)c2ccccc2)=C(NC(C)=O)c2ccccc2S1(=O)=O	HCMV inh -70, LASV entry inh inconclusive, Marburg entry inh inconclusive (no result: SARS PLpro yeast, HCV inhibitor)
COc1cc(C2C(C#N)=C(C)NC3=C2C(=O)CC(C)(C)C3)ccc1OCCO (stereo unspecified)	HCV inhibitor inconclusive
CCC(=O)Oc1c(Sc2ccc(Cl)cc2)c(C)nn1-c1ccccc1	HCMV inh -94 (no result: SARS PLpro yeast, HCV inhibitor)
COc1ccc(/C=C/c2ccc3cccc(O)c3n2)c(OC)c1OC	HCMV inh -94 (no result: LASV entry inh, Marburg entry inh)
CN(C)CCNC(=O)c1ccc2c(=O)n(Cc3ccc(Cl)cc3)c(=S)[nH]c2c1	LASV entry inh inconclusive, HCV inhibitor inconclusive, Marburg entry inh inconclusive
CC(CCN1CCCCc2nc(C)c(C)cc21)=NO[C@H](C)c1cn([C@@H]2COC[C@@H]2O)nn1	none (no result: FMDV inh, SARS PLpro yeast, HCMV inh, LASV entry inh, HCV inhibitor)
Cc1c(C(=O)NN2CCOCC2)oc2c1ccc1ccccc12	none
Cc1cccc(NC(=O)c2onc3c2CCCC3)n1	FMDV inh inconclusive, LASV entry inh inconclusive, Marburg entry inh 1.3µM
Cc1ccccc1CCNC(=O)C1CCC(=O)N(CCc2cccc(F)c2)C1 (stereo unspecified)	none (no result: LASV entry inh, Marburg entry inh)
Cc1ccc(C(=O)COc2ccccc2C(=O)Nc2ccccc2)cc1	FMDV inh inconclusive, LASV entry inh inconclusive, HCV inhibitor 16µM, Marburg entry inh inconclusive
Cc1ccc(-n2c(C)nc3c(cnn3-c3ccc(F)cc3)c2=O)cc1	FMDV inh inconclusive, HCMV inh -83, HCV inhibitor inconclusive, Marburg entry inh inconclusive
CCOc1c(OC(C)=O)ccc(/C=C/c2ccc3cccc(OC)c3n2)c1[N+](=O)[O-]	LASV entry inh inconclusive, HCV inhibitor 10µM
CC(C)CC(=O)N1CCN(Cc2ccc(Br)cc2)CC1	SARS PLpro yeast inconclusive
COc1ccc(OC)c(CN2CCN(Cc3ccc(OC)c(OC)c3OC)CC2)c1	none (no result: SARS PLpro yeast, LASV entry inh, HCV inhibitor, Marburg entry inh)
O=C1Nc2ccc(Br)cc2/C1=C/C(=O)c1ccc2c(c1)OCO2	FMDV inh 28µM, HCMV inh -100, HCV inhibitor inconclusive (no result: LASV entry inh, Marburg entry inh)
O=c1oc2ccccc2c(N2CCN(c3ccc(F)cc3)CC2)c1CN1CCCC1	Marburg entry inh inconclusive (no result: SARS PLpro yeast, HCV inhibitor)
Cc1ccc(NC(=O)CSCC(=O)N=c2sccn2C)cc1	none

Compound activity from PubChem.
